# Test results published in PubChem BioAssay (EPA / NIEHS).
# Inconclusive results are not listed. The source made the active and inactive calls. Rule for the calls: active = hit-call score of the fitted dose curve at least 0.9, where 1 is the maximum; inconclusive = response in the unintended direction; inactive = score below 0.9.
# Target: rat Peripheral-type Benzodiazepine Receptor (PBR), Tspo (gene 24230) (UniProt P16257)
# Experiment: NVS_MP_rPBR: NovaScreen (NVS) Membrane Protein Assay for rat Peripheral-type Benzodiazepine Receptor (PBR) (AID 2283335)
# Method in brief: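 Competitive displacement of specific radioligand from rat kidney membrane PBR, read by filtration and scintillation after 1 h. Compounds first tested at 25 uM in duplicate, then in concentration series; signal loss relative to DMSO.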
# rat Peripheral-type Benzodiazepine Receptor (PBR), Tspo (gene 24230), sequence (P16257 whole entry, looked up): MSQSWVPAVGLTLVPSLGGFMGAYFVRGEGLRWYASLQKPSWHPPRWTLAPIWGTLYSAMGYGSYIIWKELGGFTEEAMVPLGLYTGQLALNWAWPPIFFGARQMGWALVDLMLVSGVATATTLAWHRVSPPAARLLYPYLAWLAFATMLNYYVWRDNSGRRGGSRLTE
Compound,AC50,outcome
O=S(=O)(c1ccc(O)cc1)c1ccc(O)cc1,4.76 µM (active),
CO/N=C(/C(=O)OC)c1ccccc1COc1ccccc1C,0.947 µM (active),
N#Cc1cc([N+](=O)[O-])ccc1N,25 µM (active),
C=CC(=O)OCC(CC)(COC(=O)C=C)COC(=O)C=C,25 µM (active),
CCOP(=S)(NC(C)C)Oc1ccccc1C(=O)OC(C)C (stereo not drawn),,inactive
Nc1ccc([N+](=O)[O-])cc1Cl,,inactive
Cc1ccc2c(c1N)C(=O)c1ccccc1C2=O,1.4 µM (active),
O=P(Oc1ccccc1)(Oc1ccccc1)Oc1ccccc1,1.96 µM (active),
N#Cc1c(-c2ccc(Cl)cc2)[nH]c(C(F)(F)F)c1Br,0.377 µM (active),
Nc1ccc2ccccc2c1,7.21 µM (active),

# Target: bovine Gamma-Aminobutyric Acid Type A Receptor Agonist (GABAR Agonist), GABRA1 (gene 780973) (UniProt P08219)
# Sequence (P08219 whole entry, looked up): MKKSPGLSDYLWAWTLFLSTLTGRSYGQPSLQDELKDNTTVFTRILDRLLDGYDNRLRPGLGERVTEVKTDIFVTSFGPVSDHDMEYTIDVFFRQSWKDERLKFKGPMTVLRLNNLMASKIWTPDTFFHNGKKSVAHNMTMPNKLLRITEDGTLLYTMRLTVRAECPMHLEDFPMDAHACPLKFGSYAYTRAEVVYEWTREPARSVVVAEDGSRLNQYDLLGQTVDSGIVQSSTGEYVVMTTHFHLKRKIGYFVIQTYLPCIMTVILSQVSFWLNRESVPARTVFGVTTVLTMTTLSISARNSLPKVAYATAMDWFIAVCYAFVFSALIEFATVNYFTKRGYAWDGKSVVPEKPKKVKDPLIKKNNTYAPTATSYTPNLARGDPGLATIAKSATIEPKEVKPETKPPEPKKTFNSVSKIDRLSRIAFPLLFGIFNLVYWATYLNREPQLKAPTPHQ
# Experiment: NVS_LGIC_bGABAR_Agonist: NovaScreen (NVS) Ligand-Gated Ion Channel Assay for bovine Gamma-Aminobutyric Acid Type A Receptor Agonist (GABAR Agonist) (AID 2283338)
# Method in brief: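 Radioligand binding to bovine cerebellar membranes in agonist format, read by filter-based scintillation counting after 1 h. Primary screen in duplicate at 25 uM, with actives followed in concentration series. Gain of signal versus DMSO.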
row,Compound,outcome
1,CCCCN(CCCC)N=O,inactive
2,O=P(Oc1ccccc1)(Oc1ccccc1)Oc1ccccc1,inactive
3,O=C(O)C(Cl)Cl,inactive

# Target: human Constitutive Androstane Receptor (CAR), NR1I3 (gene 9970) (UniProt Q14994)
# Sequence (Q14994 whole entry, looked up): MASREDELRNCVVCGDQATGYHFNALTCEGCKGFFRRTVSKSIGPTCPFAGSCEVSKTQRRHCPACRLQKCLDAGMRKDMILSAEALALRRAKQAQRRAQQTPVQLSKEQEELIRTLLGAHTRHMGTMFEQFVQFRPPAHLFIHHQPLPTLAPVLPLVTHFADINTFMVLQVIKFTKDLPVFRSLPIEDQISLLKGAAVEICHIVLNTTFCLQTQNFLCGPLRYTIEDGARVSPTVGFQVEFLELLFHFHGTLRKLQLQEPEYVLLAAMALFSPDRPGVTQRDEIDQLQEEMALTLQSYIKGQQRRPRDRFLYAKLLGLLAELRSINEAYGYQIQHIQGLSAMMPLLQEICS
# Experiment: NVS_NR_hCAR_Antagonist: NovaScreen (NVS) Nuclear Receptor Binding Assay for human Constitutive Androstane Receptor Antagonism (CAR) (AID 2283344)
# Protocol: NVS_NR_hCAR_Antagonist is a biochemical, single-readout assay that uses extracted gene-proteins in a cell-free assay. Measurements were taken 1 hour after chemical dosing in a 384-well plate.NVS_NR_hCAR_Antagonist is one of one assay component(s) measured or calculated from the NVS_NR_hCAR_Antagonist assay. It is designed to make measurements of fluorescent resonance energy transfer, a form of binding reporter, as detected with fluorescent resonance energy transfer signals by Time-Resolved Fluorescence Resonance Energy Transfer (TR-FRET) technology.Data from the assay component NVS_NR_hCAR_Antagonist was analyzed into 1 assay endpoint. This assay endpoint, NVS_NR_hCAR_Antagonist, was analyzed in the positive analysis fitting direction relative to DMSO as the negative control and baseline of activity. Using a type of binding reporter, loss-of-signal activity can be used to understand changes in the binding as they relate to the gene NR1I3. Furthermore, this assay endpoint can be referred to as a primary readout, because the performed assay has only produced 1 assay endpoint. To generalize the intended target to other relatable targets, this assay endpoint is annotated to the nuclear receptor intended target family, where the subfamily is non-steroidal.
# Binding assays used specific radioligands (tritiated, iodinated) with non-radioactive competitive displacement ligands in agonist or antagonist protocols (as indicated) and various reference compounds and inhibitors to titrate specific binding to receptors and transporters. Most enzyme assays (CYPs, kinases, phosphatases, proteases, HDACs) used recombinant protein and specific substrates (fluorescence mostly, some colorimetric and radioactive) and inhibitors, followed by a biochemical separation of substrate and product. All assays for the biochemical HTS were initially run in duplicate at a single concentration (10 uM for CYP450 assays and 25 uM for all others). […] Each assay was run with positive and negative controls, and concurrent controls on every plate. […]
row,Compound,outcome
1,CC(C)(C)OOC(C)(C)C,inactive
2,ClC1=C(Cl)C2(Cl)C3C(Cl)C(Cl)CC3C1(Cl)C2(Cl)Cl (stereo not drawn),inactive
3,CCCN(CCC)c1c([N+](=O)[O-])cc(C(C)C)cc1[N+](=O)[O-],inactive

# Target: bovine Estrogen Receptor (ER), ESR1 (gene 407238) (UniProt P49884)
# Sequence (P49884 whole entry, looked up): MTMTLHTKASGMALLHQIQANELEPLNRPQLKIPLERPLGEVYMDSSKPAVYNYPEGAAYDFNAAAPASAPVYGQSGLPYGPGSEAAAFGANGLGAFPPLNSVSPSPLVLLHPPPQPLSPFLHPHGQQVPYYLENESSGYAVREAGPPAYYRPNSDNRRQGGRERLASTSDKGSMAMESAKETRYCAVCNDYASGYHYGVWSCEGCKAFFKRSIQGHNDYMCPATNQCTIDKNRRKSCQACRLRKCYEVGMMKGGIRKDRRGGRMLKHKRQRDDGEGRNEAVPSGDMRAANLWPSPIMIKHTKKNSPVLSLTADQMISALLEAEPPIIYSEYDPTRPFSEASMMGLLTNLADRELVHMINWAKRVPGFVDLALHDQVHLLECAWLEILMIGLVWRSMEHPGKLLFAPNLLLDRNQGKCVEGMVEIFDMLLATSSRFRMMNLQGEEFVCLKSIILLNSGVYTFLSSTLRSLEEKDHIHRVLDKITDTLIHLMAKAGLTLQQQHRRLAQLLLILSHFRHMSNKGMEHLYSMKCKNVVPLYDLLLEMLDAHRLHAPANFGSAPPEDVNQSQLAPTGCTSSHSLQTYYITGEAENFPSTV
# Experiment: NVS_NR_bER: NovaScreen (NVS) Nuclear Receptor Binding Assay for bovine Estrogen Receptor (ER) (AID 2283345);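 note: actives lower the bound radioligand count which means they displace the ER ligand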
# Method in brief: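 Displacement of a radioligand from estrogen receptor in bovine uterine membrane preparations; scintillation signal taken at 18 hours, DMSO as baseline. Single-concentration duplicates (25 uM) preceded concentration-response follow-up of actives.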
Compound,outcome,AC50
CCNc1nc(Cl)nc(NC(C)(C)C)n1,inactive,
O=S(=O)(c1ccc(O)cc1)c1ccc(O)cc1,,15.1 µM (active)
CO/N=C(/C(=O)OC)c1ccccc1COc1ccccc1C,inactive,
Nc1ccc(Sc2ccc(N)cc2)cc1,inactive,
C=CC(=O)OCC(CC)(COC(=O)C=C)COC(=O)C=C,,42.2 µM (active)
CC1(C)CN=C(NN=C(/C=C/c2ccc(C(F)(F)F)cc2)/C=C/c2ccc(C(F)(F)F)cc2)NC1,inactive,
c1nc[nH]n1,inactive,
ClC1=C(Cl)C2(Cl)C3C(Cl)C(Cl)CC3C1(Cl)C2(Cl)Cl (stereo not drawn),inactive,
c1ccc(OP(Oc2ccccc2)Oc2ccccc2)cc1,inactive,
CCCCOCC1CO1 (stereo not drawn),inactive,
CCCCN(CCCC)SN(C)C(=O)Oc1cccc2c1OC(C)(C)C2,inactive,
CC(Cl)(Cl)C(=O)O,inactive,
Cc1ccc2c(c1N)C(=O)c1ccccc1C2=O,inactive,
CCOP(=S)(Oc1ccc([N+](=O)[O-])cc1)c1ccccc1 (stereo not drawn),inactive,
CCCCc1ccc(O)cc1,inactive,
CCCN(CCC)c1c([N+](=O)[O-])cc(C(C)C)cc1[N+](=O)[O-],inactive,
O=[N+]([O-])c1ccccc1,inactive,
